We go through 37 compounds from ChEMBL document CHEMBL3433997, “St. Jude Leishmania screening dataset” (2016).

Format in all cases: functional
For experiment [1], the target named is Solute carrier family 2, facilitated glucose transporter member 1 (Homo sapiens) (UniProt P11166). Kind of experiment: ST_JUDE_LEISH: Cytotoxicity at 2uM final concentration against transgenic Leishmania Mexicana promastigotes LmGLUT1 that are glucose transport deficient and complemented with the human glucose transporter GLUT1. Activity is measured by DNA content using SYBR green in vitro.

The target in experiment [2] is Hexose transporter 1 (Plasmodium falciparum) (UniProt O97467). Kind of experiment: ST_JUDE_LEISH: Cytotoxicity at 2uM final concentration against transgenic Leishmania Mexicana promastigotes LmPfHT that are glucose transport deficient and complemented with the Plasmodium falciparum hexose transporter. Activity is measured by DNA content using SYBR green in vitro.
Experiment [3] addresses Glucose transporter (Leishmania mexicana) (UniProt O61059). Kind of experiment: ST_JUDE_LEISH: Cytotoxicity at 2uM final concentration against transgenic Leishmania Mexicana promastigotes LmGT2 that are glucose transport deficient and complemented with the L. Mexicana glucose transporter 2. Activity is measured by DNA content using SYBR green in vitro.

Solute carrier family 2, facilitated glucose transporter member 1 (Homo sapiens), sequence (P11166 whole entry): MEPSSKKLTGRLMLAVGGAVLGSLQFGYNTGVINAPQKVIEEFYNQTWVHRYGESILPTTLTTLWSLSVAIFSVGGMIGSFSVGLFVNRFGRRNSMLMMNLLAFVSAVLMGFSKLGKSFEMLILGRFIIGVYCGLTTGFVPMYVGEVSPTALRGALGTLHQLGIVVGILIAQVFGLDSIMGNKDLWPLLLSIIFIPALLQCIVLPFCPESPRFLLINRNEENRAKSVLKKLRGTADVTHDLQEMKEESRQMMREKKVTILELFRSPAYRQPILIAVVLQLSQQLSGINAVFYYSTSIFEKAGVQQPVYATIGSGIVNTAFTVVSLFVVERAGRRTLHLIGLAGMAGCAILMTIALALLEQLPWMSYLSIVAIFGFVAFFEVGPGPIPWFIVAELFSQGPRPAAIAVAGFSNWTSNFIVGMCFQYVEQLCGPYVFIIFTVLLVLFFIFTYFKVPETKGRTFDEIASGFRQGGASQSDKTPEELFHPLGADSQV

As usually defined, the inhibition is the relative decrease from the control value, in per cent. On to `CS(=O)(=O)c1ccc(-c2cncc(Nc3cccc([N+](=O)[O-])c3)c2)cc1`, for which the figures for the inhibition in experiment [1], in experiment [2] and in experiment [3] were 7.42%, 7% and 6.3%, respectively.
For `Cn1cncc1C(=O)Nc1ccc(-c2cccc(-c3nc4cc(C(F)(F)F)ccc4[nH]3)c2)cc1`, in that order: 1.53%, 1.11% and 2.32%.
In the same order, the values of `COc1cc(Nc2ccnc3cc(-c4nccs4)ccc23)ccc1OCCCc1nc2ccccc2[nH]1` are 3.6%, 4.2% and 4.89%.
For `O=c1c(NCCCN(Cc2ccc(F)cc2)c2ccccn2)c(NCc2ccncc2)c1=O`, the results for the inhibition in experiment [1], in experiment [2] and in experiment [3] were 4.35%, 3.53% and 5.17%, respectively.
For `c1ccc2c(CNCCCN3CCN(CCCNCc4c5ccccc5cc5ccccc45)CC3)c3ccccc3cc2c1`, in that order: 10.3%, 4% and 0.34%.
In the case of `CN(CCC(O)c1ccc(Cl)c(Cl)c1)CC1CC1C(=O)c1ccccc1` (stereo unspecified), the inhibition amounted to 4.57% in experiment [1], 4.62% in experiment [2] and 5.49% in experiment [3].
Turning to `Cn1c2ccccc2c2c3ccccc3c(CNC(CO)(CO)CO)cc21`, the inhibition in experiment [1] is 13.8%; in experiment [2], 12.7%; in experiment [3], 6.67%.
Take `COc1ccc2c(=NN=Cc3cccc(Cl)c3)cc(C)[nH]c2c1`: the values for the inhibition in experiment [1], in experiment [2] and in experiment [3] were 2.13%, 0.71% and -0.53%, respectively.
In the same order, the values of `COc1ccc(Cc2c(Cl)nc3nc(N)nc(N)c3c2C)cc1` are 7.37%, 7.06% and 8.71%.
In the same order, the values of `CCCCc1ccc(S(=O)(=O)Nc2ccc3c(c2)CCN(Cc2c[nH]c4cnccc24)CC3)cc1` are -1.78%, -0.79% and 5.76%.
For `CCOc1cc(C(=O)Nc2ccc3nc(N4CCN(C)CC4)cc(C)c3c2)cc(OCC)c1OCC`, the inhibition in experiment [1] was 3.11%; in experiment [2], 3.76%; in experiment [3], 1.63%.
`COc1ccc2cc(C(=O)Nc3ccc4c(c3)CCN(C3CCC3)CC4)ccc2c1`: the inhibition in experiment [1] is -2.16%; in experiment [2], 2%; in experiment [3], 3.8%.
Regarding `Cc1cc(Nc2ccc(C)c(C)c2)n2nc(C)nc2n1`, the inhibition in experiment [1] is 5.08%; in experiment [2] it was 5.03%; in experiment [3] it was 5.46%.
In the case of `Cc1cc(O)c(CNC2CCCCC2)cc1C`, the figures for the inhibition in experiment [1], in experiment [2] and in experiment [3] were 1.17%, 1.33% and 2.92%, respectively.
For `CCOC(=O)CCCCOc1c(OC)cc(Cc2cnc(N)nc2N)cc1OC`, in that order: 6.18%, 6.88% and 6.09%.
Take `COc1ccccc1-n1c(SCC(=O)Nc2ccccc2F)nc2cccnc21`: the inhibition in experiment [1] worked out at 2.95%; in experiment [2] it was 1.38%; in experiment [3], 2.25%.
With `CCc1ccc2c(c1O)CCN(C)C2Cc1ccccc1Cl` (stereo unspecified), the inhibition in experiment [1] stood at 8.14%; in experiment [2], 5.29%; in experiment [3], 11.8%.
In the same order, the values of `O=C(NCCN1CCCCC1)c1ccc(CNC(=O)c2ccc(O)c(-c3cccc(C(F)(F)F)c3)c2)cc1` are 4.42%, 3.09% and 3.27%.
For `CCCC(CNCc1ccccc1)CNc1cc(=O)c2ccccc2[nH]1` (stereo unspecified), in that order: -0.08%, -3.44% and -0.73%.
On to `CCCn1c(O)nnc1SCC(=O)Nc1cc(C(F)(F)F)ccc1Cl`, for which the inhibition in experiment [1] amounted to 6.43%; in experiment [2], 4.55%; in experiment [3], 6.33%.
For `N=C(N)NN=CC(=O)Nc1ccc(Cl)c(Cl)c1`, in that order: 0.13%, -1.4% and -1.96%.
For `CC(=O)Nc1ccc(OCCN(CC(C)C)c2ccc(C(F)(F)F)c(C#N)c2)c(Cl)c1`, in that order: 6.51%, 10.4% and 8.7%.
In the case of `COC(=O)CCCCOc1c(OC)cc(Cc2cnc(N)nc2N)cc1OC`, the values for the inhibition in experiment [1], in experiment [2] and in experiment [3] were 11.2%, 7.13% and 7.7%, respectively.
As to `CC(=O)Oc1c(Cl)c(C)nc(C)c1-c1ccc(Oc2ccc(OC(F)(F)F)cc2)cc1`, the values for the inhibition in experiment [1], in experiment [2] and in experiment [3] were 3.62%, 3.09% and 2.42%, respectively.
For `Cc1ccc2c(=NN=Cc3ccc(N(C)C)cc3)cc(C)[nH]c2c1`, in that order: 1.24%, 2.71% and -5.38%.
In the same order, the values of `N=C(N)NN=CC(=O)Nc1cccc(C(F)(F)F)c1` are 0.23%, 0.15% and -1.62%.
In the same order, the values of `CC1(C)NC(N)=NC(=N)N1OCCSc1ccccc1` are 2.9%, 3.7% and 3.37%.
With `Cc1ccccc1Oc1nc2ccccc2nc1SCC(=O)NC(C)C`, the inhibition in experiment [1] was 2.29%; in experiment [2], 2.25%; in experiment [3] it was -1.86%.
For `CCCC1N=C(N)N=C(N)N1c1cccc(C(F)(F)F)c1` (stereo unspecified), in that order: 0.83%, 0.06% and 0.06%.
In the same order, the values of `Cc1c(CNCCCNc2cc(=O)c3ccccc3[nH]2)sc(-c2ccco2)c1Br` are 14.4%, 13.6% and 13.9%.
In the same order, the values of `O=C(Nc1nc2cc(S(=O)(=O)NCCc3cccc(F)c3)ccc2n1CCCn1ccnc1)c1ccc(Cl)cc1` are 1.22%, 0.32% and 4.97%.
`Cc1cc(C(F)(F)F)n2nc(C3CCN(Cc4cc(C)c(O)c(C)c4)C3)cc2n1` (stereo unspecified): the inhibition in experiment [1] is 4.53%; in experiment [2], 3.54%; in experiment [3], -0.59%.
As for `COc1cc(CNC[C@@H](O)[C@H](Cc2ccccc2)NC(=O)c2cc(C3CCCC3)cc(N3CCCCS3(=O)=O)c2)cc(OC)c1`, the inhibition turned out to be 5.15% in experiment [1], 5.6% in experiment [2] and 6.05% in experiment [3].
With `Cc1cc(=NN=Cc2ccc(F)cc2)c2ccc(F)cc2[nH]1`, the values for the inhibition in experiment [1], in experiment [2] and in experiment [3] were 0.14%, 0.15% and -0.46%, respectively.
For `O=C(Cc1ccc(NC(=O)c2ccc(O)c(-c3ccc(Cl)c(Cl)c3)c2)cc1)NCCN1CCOCC1`, in that order: -2.69%, -1.17% and -1.61%.
For `CCCCOC(=O)c1ccc(NC(=O)Nc2ccc(Cn3ncc(N4CCCNCC4)c(Cl)c3=O)cc2)cc1`, in that order: 9.01%, 10.1% and 7.4%.
For `CCOc1cc(C)ccc1C1CCN(CCCCNC(=O)c2ccc(-c3ccc(C(F)(F)F)cn3)cc2)CC1`, in that order: 10.4%, 9.74% and 7.82%.
